The campaign covered roughly 39,000 compounds. About 220 (0.56%) showed activity. Shown is part of a subset that was picked to be rich in actives.
tested on: Escherichia coli K-12 BW25113; assay: relative growth (OD600 normalised to plate interquartile mean) (fraction); higher = less growth inhibition, active = 0.2 or less; settings: 50 µM; LB; incubation time: overnight (16-24 h)
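Note: Wild-type cells incubated without shaking, value is the mean of two biological replicates.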

SMILES	relative growth
CON=C(C(=O)N[C@@H]1C(=O)N2C(C(=O)O)=C(CSc3nc(=O)c(O)nn3C)CS[C@H]12)c1csc(N)n1	0.0335 (active)
COc1ccc(-c2cnc3c(c2)C(=O)N([C@H](C)CO)C[C@H](C)[C@@H](CN(C)S(=O)(=O)c2ccc(OC)cc2)O3)cc1	1 (inactive)
CON=C(C(=O)NC1C(=O)N2C(C(=O)[O-])=C(COC(C)=O)CSC12)c1csc(N)n1.[Na+] (centres undefined)	0.0428 (active)
Cc1cc(C)n(CCNC(=O)[C@H]2CCCN(c3cccc4c3C(=O)N(Cc3ccc5c(c3)OCO5)C4=O)C2)n1	0.993 (inactive)
Cc1noc(C)c1NC(=O)N(C)C[C@@H]1OCCCC[C@H](C)Oc2ccc(NC(=O)CCC(F)(F)F)cc2C(=O)N([C@H](C)CO)C[C@@H]1C	0.979 (inactive)
O=C(C[C@@H]1C[C@H]2c3cc(NC(=O)Nc4ccc(C(F)(F)F)cc4)ccc3O[C@H]2[C@H](CO)O1)NCc1ccc(Cl)cc1	0.984 (inactive)
COc1ccc(S(=O)(=O)N(C)C[C@@H]2Oc3ncc(C#Cc4ccc(OC)c(OC)c4)cc3C(=O)N([C@H](C)CO)C[C@@H]2C)cc1	0.91 (inactive)
C[C@@H]1CN([C@H](C)CO)S(=O)(=O)c2ccc(C#CC3(O)CCCC3)cc2O[C@H]1CN(C)C(=O)Nc1cccc(F)c1	1 (inactive)
O=C(C[C@H]1C[C@@H]2c3cc(NC(=O)Cc4ccncc4)ccc3O[C@@H]2[C@@H](CO)O1)NCCN1CCCCC1	0.983 (inactive)
O=C(NCO)c1ccc([N+](=O)[O-])cc1	1.02 (inactive)
CCCC[P+](CCCC)(CCCC)Cc1ccc(NC(=O)[C@H](Cc2ccc3ccccc3c2)N/C(=N/C2CCCCC2)NC2CCCCC2)cc1	0.0326 (active)
CCC1OC(=O)C(C)C(OC2CC(C)(OC)C(O)C(C)O2)C(C)C(OC2OC(C)CC(N(C)C)C2O)C(C)(O)CC(C)C(=O)C(C)C(O)C1(C)O (centres undefined)	0.408 (inactive)
CC(C)NC(=O)N(C)C[C@@H]1Oc2c(NS(=O)(=O)c3ccc(Cl)cc3)cccc2C(=O)N([C@@H](C)CO)C[C@@H]1C	1.09 (inactive)
Cc1noc(C)c1S(=O)(=O)Nc1ccc2c(c1)CC(=O)N([C@@H](C)CO)C[C@@H](C)[C@H](CN(C)S(C)(=O)=O)O2	0.975 (inactive)
Cc1noc(C)c1S(=O)(=O)N(C)C[C@@H]1Oc2ccc(NC(=O)Cc3cn(C)c4ccccc34)cc2CC(=O)N([C@H](C)CO)C[C@@H]1C	1.01 (inactive)
COCC#Cc1ccc2c(c1)O[C@H](CN(C)C(=O)C1CCOCC1)[C@H](C)CN([C@@H](C)CO)S2(=O)=O	1.01 (inactive)
NC(=O)c1cc[n+](CC2=C(C(=O)O)N3C(=O)[C@@H](NC(=O)Cc4cccs4)[C@H]3SC2)cc1	1.04 (inactive)
Cn1cc(S(=O)(=O)N2CCN(c3ccc(F)cc3)CC2)c(=O)n(C)c1=O	1.01 (inactive)
O=C(CN1CCOCC1)NCC[C@H]1CC[C@@H](NC(=O)Nc2ccccc2)[C@@H](CO)O1	1.01 (inactive)
CS(=O)(=O)c1ccc(C(O)C(CF)NC(=O)C(Cl)Cl)cc1 (centres undefined)	0.0463 (active)
Cc1noc(C)c1NC(=O)Nc1ccc2c(c1)C(=O)N([C@@H](C)CO)C[C@@H](C)[C@H](CN(C)Cc1ccncc1)OCCCC[C@H](C)O2	0.993 (inactive)
O=C1OC(=O)[C@H]2[C@@H]1[C@H]1CC[C@H]2O1	0.16 (active)

SMILES	relative growth
CN(C)[C@@H]1C(=O)[C@@H](C(=O)NCNCCCC[C@H](N)C(=O)O)C(=O)[C@@]2(O)C(=O)[C@@H]3C(=O)c4c(O)cccc4[C@@](C)(O)[C@H]3C[C@@H]12	0.977 (inactive)
COC1(NC(=O)C2SC(=C(C(N)=O)C(=O)O)S2)C(=O)N2C(C(=O)O)=C(CSc3nnnn3C)CSC21 (centres undefined)	0.0448 (active)
C[C@@H]1CN([C@H](C)CO)C(=O)c2cc(NS(=O)(=O)c3cccs3)ccc2O[C@H]1CN(C)Cc1ccc(Cl)c(Cl)c1	0.994 (inactive)
C=C1c2cccc(O)c2C(=O)C2=C(O)[C@]3(O)C(O)=C(C(N)=O)C(=O)[C@@H](N(C)C)[C@@H]3[C@@H](O)[C@H]12	0.225 (inactive)
CN(C)C1C(O)=C(C(N)=O)C(=O)C2(O)C(O)=C3C(=O)c4c(O)cccc4C(C)(O)C3C(O)C12.Cl (centres undefined)	0.0578 (active)
Cc1ccc(S(=O)(=O)Nc2ccc3c(c2)C(=O)N([C@@H](C)CO)C[C@@H](C)[C@H](CN(C)C(=O)CCC(F)(F)F)OCCCC[C@H](C)O3)cc1	0.979 (inactive)
COCCOC(=O)N1C(=O)[C@@]2(c3cc(C#CCCO)ccc31)[C@H](C(=O)Nc1nc3ccccc3s1)[C@H]1C(=O)O[C@H](c3ccccc3)[C@H](c3ccccc3)N1[C@@H]2c1ccc(O)cc1	1.02 (inactive)
N#CC1C(=O)NC(=O)N=C1Nc1ccccc1 (centres undefined)	0.981 (inactive)
NNC(=O)c1c(O)c2c([nH]c1=O)CCCC2	0.95 (inactive)
Cc1noc(C)c1S(=O)(=O)Nc1cccc2c1O[C@@H](CN(C)Cc1ccccc1)[C@@H](C)CN([C@@H](C)CO)C2=O	1.01 (inactive)
CC[C@H](C)[C@H](N)C1=N[C@H](C(=O)N[C@@H](CC(C)C)C(=O)N[C@@H]2CCC(=O)[O][Zn][O]C(=O)C[C@H]3NC(=O)[C@H](Cc4c[nH]cn4)NC(=O)[C@@H](Cc4ccccc4)NC(=O)[C@H]([C@@H](C)CC)NC(=O)[C@@H](CCCN)NC(=O)[C@H](CCCCNC(=O)[C@H](CC(N)=O)NC3=O)NC(=O)[C@H]([C@@H](C)CC)NC2=O)CS1	0.696 (inactive)
O=C(C[C@H]1C[C@H]2c3cc(NC(=O)Cc4ccncc4)ccc3O[C@H]2[C@H](CO)O1)NCCN1CCCCC1	1.02 (inactive)
C[C@@H]1CN([C@H](C)CO)C(=O)c2cc(C#CCN(C)C)cnc2O[C@H]1CN(C)C(=O)CCN1CCCCC1	0.983 (inactive)
O=c1[nH]cc(Nc2ccccc2)c(=O)[nH]1	1.01 (inactive)
CS(=O)(=O)c1cc(F)ccc1N	0.965 (inactive)
C[C@@H]1CN([C@@H](C)CO)C(=O)CCCn2nncc2CO[C@@H]1CN(C)S(=O)(=O)c1ccc(Oc2ccccc2)cc1	1.02 (inactive)
COc1cccc(S(=O)(=O)Nc2ccc3c(c2)[C@@H]2C[C@@H](CC(=O)N4CCCCC4)O[C@@H](CO)[C@@H]2O3)c1	0.993 (inactive)
CCCCCc1ccccn1	0.974 (inactive)
CCN1CCN(c2ccc(Nc3cc(N(C)C(=O)Nc4c(Cl)c(OC)cc(OC)c4Cl)ncn3)cc2)CC1	0.975 (inactive)
C[N+](C)(CCOc1ccccc1)Cc1ccccc1.O=C([O-])c1cc2ccccc2cc1O	0.93 (inactive)
CN(C)c1ccc(O)c2c1CC1CC3C(N(C)C)C(O)=C(C(N)=O)C(=O)C3(O)C(O)=C1C2=O.Cl (centres undefined)	0.0626 (active)
Cc1cn(C2CC(N=[N+]=[N-])C(CO)O2)c(=O)[nH]c1=O (centres undefined)	0.0449 (active)
